# Bioassay records as filed in PubChem.
# Most compounds without a hit are left out; they make up all but 6.9% or so of the library.
# SW480 rerep – inducers of DNA re-replication in SW480 colon cancer cells; AID 624297; 1.8% of 340,000 active; SW480 DNA re-replication, Hoechst DNA content imaging, 48 h; Potency, µM (titrated, usually from 46.1 µM), inactives show at the top dose re-replication activation, hits mostly activators; also: potency is read from the fitted curve at half-maximal effect; % of control where 0% means no effect; nearly all actives have a fitted effect of over 55% in size
#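 SW480 cells exposed to compounds for 48 hr at 37 C, 5% CO2, then Hoechst-stained 40 min. Nuclear DNA content imaged by fluorescence scanning (405 nm excitation, 500-530 nm emission); re-replication scored as increased high-intensity nuclei.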
# Giardia kill – Giardia lamblia killing; AID 540267; Giardia lamblia trophozoite viability; activity change, % at 7.66 µM, hits read low; 0.15% of 340,000 active; in the data active = activity change below about -80%; inconclusive = between about -30% and that limit;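 also: parasites exposed to compound for two days anaerobically before the ATP read; % is scaled to controls: 0 for no effect and ±100 for the full control effect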
#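 Giardia trophozoites, 100 cells per well, were exposed to compounds for 48 hrs at 37 deg C under anaerobic conditions; viability was then read as ATP content by bioluminescence after 15-30 min at room temperature.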
# KB-3-1 tox – KB-3-1 parental cell cytotoxicity; KB-3-1 viability, CellTiter-Glo ATP luminescence, 72 h; Potency, µM (series often up to 46.1 µM), hits mostly cytotoxic; 1.4% of 400,000 active; also: potency is read from the fitted curve at half-maximal effect; % is scaled to controls: 0 for no effect and ±100 for the full control effect; nearly all actives have a fitted effect of over 60% in size
#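 Multi-concentration cytotoxicity screen in KB-3-1 cells grown in DMEM lacking phenol red with 10% FBS. After 72 h at 37 °C with compound, ATP-dependent luminescence was recorded.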
# ASM inhibitor – inhibitors of human secretory acid sphingomyelinase; 0.006% of 340,000 active; AID 504937; P17405; Potency, µM (doses to about 57.5 µM), without a hit: at the top dose activity change, negative = inhibition, usual class: inhibitors; placental ASM, HMU-PC fluorogenic substrate, 60 min; also: potency is read from the fitted curve at half-maximal effect
# Target sequence (P17405 47-631 limits assumed): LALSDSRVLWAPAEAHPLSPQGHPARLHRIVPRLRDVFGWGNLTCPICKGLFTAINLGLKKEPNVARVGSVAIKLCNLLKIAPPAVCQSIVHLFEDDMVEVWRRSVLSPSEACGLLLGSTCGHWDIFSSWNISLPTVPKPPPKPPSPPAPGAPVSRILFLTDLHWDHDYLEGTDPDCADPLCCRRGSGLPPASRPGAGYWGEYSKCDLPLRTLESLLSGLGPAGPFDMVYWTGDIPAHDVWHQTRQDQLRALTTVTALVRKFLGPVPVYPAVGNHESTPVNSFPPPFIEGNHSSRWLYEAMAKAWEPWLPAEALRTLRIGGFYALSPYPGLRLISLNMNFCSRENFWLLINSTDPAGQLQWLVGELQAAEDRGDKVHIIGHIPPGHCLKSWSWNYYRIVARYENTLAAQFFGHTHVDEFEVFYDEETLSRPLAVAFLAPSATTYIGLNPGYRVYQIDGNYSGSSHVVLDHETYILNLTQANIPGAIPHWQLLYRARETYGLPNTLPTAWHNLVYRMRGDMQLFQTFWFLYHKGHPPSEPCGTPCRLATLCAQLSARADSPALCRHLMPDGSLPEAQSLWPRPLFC
#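 Fluorogenic HMU-PC substrate (9 uM final) is turned over by placental ASM in 60 min at 37 C after a 10 min compound preincubation. Reaction ended by alkaline stop (pH 10), with fluorescence read at 386/447 nm.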
# KB-V1 cytotox – kills drug-selected multidrug resistant KB-V1 cells. 3.4% of 400,000 active. Potency, µM (doses to about 46.1 µM), actives largely listed as cytotoxic. KB-V1 MDR cells viability, CellTiter-Glo, 72 h; also: potency is read from the fitted curve at half-maximal effect; % is scaled to controls: 0 for no effect and ±100 for the full control effect; nearly all actives have a fitted effect of over 60% in size
#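 Cytotoxicity via CellTiter-Glo luminescence after 72 h compound exposure at 37 degrees C. Cells: drug-selected KB-V1 line, DMEM phenol-red free plus 10% FBS. Compounds tested at multiple concentrations; normalized data fitted to concentration-effect curves.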
# MCF10A rereplic – induces DNA re-replication in MCF 10a normal breast cells. MCF 10A DNA re-replication, Hoechst nuclear intensity, 48 h. Potency, µM (titrated, usually from 46.1 µM), without a hit: at the top dose activity, positive = re-replication, usual class: activators. 2.9% of 350,000 active. AID 624296; also: potency is read from the fitted curve at half-maximal effect; % of control where 0% means no effect; nearly all actives have a fitted effect of over 50% in size
# Numbers without * were called inactive; i = inactive; ? = inconclusive; . = not tested or not shown; ! = a repeat was not active; [ ] = remark or other dose. Unless noted, calls follow the shape of the dose curve; as a rule, active = well fitted curve in the direction sought with a large enough effect; inconclusive = small, poorly fitted or top-dose-only effect, or another doubt; inactive = no such curve, though single readings can be large; an effect the other way counts as inactive or inconclusive.
SMILES,SW480 rerep,Giardia kill,KB-3-1 tox,ASM inhibitor,KB-V1 cytotox,MCF10A rereplic
Cc1cc(NCCCCO)n2c(nc3ccccc32)c1C#N,?,13,i,i,?,4%
CCc1ccc(NC(=O)C(C)OC(=O)c2cc(=O)[nH]c3ccc(S(=O)(=O)Nc4ccc(F)cc4)cc23)cc1 (configuration not stated),9%,7,i,6%,?,21µM*
COC(=O)c1c(C)[nH]c(C(=O)C(C)OC(=O)c2cc(C)oc2C)c1C (configuration not stated),0%,-5,.,0%,.,0%
CCc1cccc(NC(=O)CSc2nc3ccsc3c(=O)n2CC)c1,.,.,?,.,i,.
CCOc1ccc(N(CC(=O)Nc2ccccc2C(=O)N2CCOCC2)S(=O)(=O)c2ccc(F)cc2)cc1,0%,9,i,2%,4.6µM*,0%
CSc1nc(-c2ccc(N(C)C)cc2)c(C#N)c(=O)n1C,7.3µM*,7,i,240%,i,12µM*
Cc1ccsc1CN(C)CC(=O)NCC(=O)Nc1ccc(F)c(F)c1F,7%,22,i,1%,i,-3%
COC(=O)C1=CN(c2ccc(C(C)(C)C)cc2)C(N)=C(C#N)C1c1cccc2ccccc12 (configuration not stated),.,.,?,.,i,.
CCCCCCCCn1c(=O)c(C(=O)OC)c(N)c2ccccc21,-12%,2,?,-26%,?,21µM*
CCOc1cccc(C2C(C(=O)c3ccco3)=C(O)C(=O)N2c2nnc(C)s2)c1 (configuration not stated),5.8µM*,17,i,3%,i,-5%
CSCCC(NS(=O)(=O)c1cccs1)C(=O)NCc1ccc(C)cc1 (configuration not stated),0.16µM*,10,i,-1%,?,3%
Cc1cccc(N2CCN(c3nc4ccccc4n4cnnc34)CC2)c1C,-14%,-10,i,-12%,i,?
CNC(=O)CC1C(=O)N(c2ccc(Cl)cc2)C(=S)N1CCc1ccc(OC)c(OC)c1 (configuration not stated),?,-4,i,-1%,i,?
COc1ccc2sc(N(CCCN(C)C)C(=O)c3ccc(S(=O)(=O)N4CCCc5ccccc54)cc3)nc2c1,?,10,i,-15%,21µM*,?
Cc1cccc(-n2nnc(-c3nc(-c4cccs4)no3)c2N)c1C,.,.,i,.,i,.
CCCCOc1ccccc1C1CC(=O)NC2=C1C(=O)CCC2 (configuration not stated),?,-15,?,5%,?,4.1µM*
c1ccc(CCNc2nc3ccccc3s2)cc1,-3%,5,i,-2%,18µM*,?
Cc1ccc(S(=O)(=O)c2ccc([N+](=O)[O-])o2)cc1,?,20,?,0%,13µM*,?
Cc1[nH]c2ccccc2c1C(=O)C(C)Sc1nc2ccccc2c(=O)n1Cc1cccnc1 (configuration not stated),.,.,i,.,i,.
CCOc1ccc(-c2n[nH]c(C)c2-c2ccccc2OC)c(O)c1,?,-13,?,-9%,i,13µM*
CCSc1nc(-c2ccc(OC)cc2)n(-c2nc3ccccc3s2)n1,5%,-17,i,-6%,12µM*,14%
O=S(=O)(c1ccc2c(c1)OCCO2)N1CCN(c2nc(-c3ccccc3)nc3ccccc23)CC1,.,5,.,.,.,.
CCCOc1ccc([C@@H]2C3CN(C(=O)OCC)CC=C3C(C#N)=C(N)C2(C#N)C#N)cc1OC (some centres not stated),11%,-4,i,17%,i,13%
COc1cccc(C(=O)Nc2ccc3nc(SCc4ccc(C)cc4)sc3c2)c1,.,.,i,.,i,.
COC(=O)C1=C(C)NC(C)=C(C(=O)OC(C)C)[C@H]1c1cccc2nonc12,1%[20.6 µM],.,.,.,.,-3%[20.6 µM]
SMILES,SW480 rerep,Giardia kill,KB-3-1 tox,ASM inhibitor,KB-V1 cytotox,MCF10A rereplic
COc1ccccc1NS(=O)(=O)c1ccc(N/N=C/C=C/c2ccccc2[N+](=O)[O-])c([N+](=O)[O-])c1,-2%,7,i,-18%,i,10%
O=C1OC(Nc2nc(-c3ccc(F)cc3)cs2)c2ccccc21 (configuration not stated),26µM*,7,i,11%,?,21µM*
COc1ccc(/C=C2/Sc3ccc(C(=O)NCCCN4CCOCC4)cc3NC2=O)cc1OC,21µM*,-7,?,-6%,i,18µM*
O=C(Nc1ccc(N2CCOCC2)c(S(=O)(=O)Nc2ccccc2Cl)c1)c1ccc(F)cc1,17%,-10,?,-5%,?,?
CC(C)=CCc1c(O)cc2c(=O)c3ccc(O)cc3oc2c1O,3%,5,i,-15%,?,15%
CCOc1cc(/C=N/NC(=O)CN(CCc2ccccc2)S(=O)(=O)c2ccc(NC(C)=O)cc2)ccc1O,-3%,3,i,46%,?,1%
CCOc1ccc(CCNC(=O)c2ccc(CS(=O)(=O)Cc3ccccc3Cl)o2)cc1OCC,.,.,i,.,?,.
NC(=S)Cc1ccccc1Cl,18µM*,-15,i,1%,i,0%
Cc1ccccc1NC(=O)Cn1cnc2c(oc3ccccc32)c1=O,2%,0,i,0%,18µM*,3%
CC(=O)c1ccc2c(c1)C1C=CCC1C(c1cc3c(cc1Br)OCO3)N2 (configuration not stated),12µM*,-7,5.8µM*,-13%,6.5µM*,4.1µM*
CCOc1ccc(OCC)c(NC(=O)CSc2nc3c(c(=O)n(C)c(=O)n3C)n2C(C)C)c1,18%,-4,?,-1%,18µM*,30%
CCCc1c(NC(=O)Nc2ccc(F)cc2)cnn1-c1ccc(Cl)cc1,?,-5,9.2µM*,-1%,?,?
O=C(O)C1=C[C@@H](c2ccc(C(F)(F)F)cc2)C[C@@H](OCc2ccc(CO)cc2)O1,-2%,-27,i,4%,18µM*,11%
CC(=O)Nc1cccc(-c2ccnc3c2CC(C)(C(=O)NCc2ccc(N(C)C)cc2)O3)c1 (configuration not stated),.,.,10µM*,.,?,.
O=C(/C=C/c1ccc([N+](=O)[O-])cc1)c1cccs1,?,-19,i,0%,i,1%
NC[C@@H]1O[C@H](OC2[C@@H](CO)O[C@@H](OC3[C@H](O)[C@H](N)C[C@H](N)[C@H]3OC3O[C@H](CO)[C@@H](O)[C@H](O)[C@@H]3N)[C@H]2O)C(N)[C@H](O)[C@@H]1O (some centres not stated),0%,.,.,.,.,-3%
COc1ccc(-c2ccc(C3C4C=CCC(C)C4C(=O)N3Cc3ccccc3)c(F)c2)cc1 (configuration not stated),.,3,.,.,.,.
Brc1ccc(-c2ccc(/C=N/Nc3nc4ccccc4[nH]3)o2)cc1,5.8µM*,?,i,i,i,12µM*
CCOC(=O)CC(NC(=O)N1CCC(CN2CCC(C)CC2)CC1)c1ccccc1 (configuration not stated),.,.,i,.,i,.
CS(=O)(=O)N(CC(=O)NCCSC1CCCCC1)c1ccccc1,1%,-2,i,-5%,?,-21%
